From PubChem BioAssay (NCI)
About 83,000 compounds went through this panel and 20% of them were active in at least one assay; those are over-represented in the sample as a whole.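 Activity criterion: percent growth below 10, measured after cells in 96-well plates were exposed to a single compound concentration for 48 hours.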 A number with no mark means an inactive call. The source made the active and inactive calls.

test system: HS 578T breast; experiment: NCI-60 one-dose screen, 48 h (100 = growth as untreated, 0 = no growth, -100 = all killed); settings: 10 µM

Compound | growth
CCN(CC)CCNc1ccc(CO)c2oc3cc(Cl)ccc3c(=O)c12 | 99%
COc1ccc(-c2nc3ccccn3c2-c2nnc(-c3cc(OC)c(OC)c(OC)c3)o2)cc1 | 82.2%
N#Cc1c(C#N)c(SSc2c(C#N)c(C#N)c(N)n2-c2ccccc2)n(-c2ccccc2)c1N | 99.6%
Cc1ccc(-c2nc(/C=C3/C(=O)N(C)c4ccc(F)cc43)c3ccccn23)cc1 | 107%
CCN(CC)CCSCCCNc1c2ccc(Cl)cc2nc2ccc(OC)cc12 | 6.72% (active)
CN1CC[C@@H](c2c(O)cc(O)c3c(=O)cc(-c4ccccc4Cl)oc23)[C@@H](O)C1 | 12.9%
NC1=NC(=O)C(c2ccccc2)(c2ccccc2)S1 | 108%
CCc1ccc2c(c1)N(CCO)C1=C(C(=O)OC1)C2c1ccccc1 (stereo unspecified) | 125%
Cc1cccc2c(NCCN(C)C)c3cccc(C(=O)NCCN(C)C)c3nc12 | 10.2%
CCCN(CCC)CCC(O)c1cc2c(c3ccccc13)CCCC2 (stereo unspecified) | 88%
COc1ccc2c(c1)/C(=C\c1c[nH]c3ccc(OC)cc13)C(=O)N2 | 46.9%
Nc1ccn(C2CC(O)C(CO)O2)c(=O)n1 (stereo unspecified) | 111%
COc1cccc(C2C3=C(COC3=O)N(CCO)c3cc(OC)ccc32)c1 (stereo unspecified) | 15.5%
C=C(C(=O)c1ccccc1)C(NC(C)(C)C)c1ccccc1 (stereo unspecified) | 36.8%
CCCC1(CC(=O)O)OCCc2c1[nH]c1ccccc21 (stereo unspecified) | 101%
CN(C)C(=S)N/N=C\C=N/NC(=S)N(C)C | 74.5%
C=C(NC(=O)C(=C)NC(=O)c1csc(C2=NC3c4csc(n4)C4NC(=O)c5csc(n5)C(C(C)(O)C(C)O)NC(=O)C5CSC(=N5)/C(=C/C)NC(=O)C(C(C)O)NC(=O)c5csc(n5)C3(CC2)NC(=O)C(C)NC(=O)C(=C)NC(=O)C(=C)NC(=O)C(C(C)C)NC2C=Cc3c(C(C)O)cc(nc3C2O)C(=O)OC4C)n1)C(N)=O (stereo unspecified) | 22%
COc1ccc2nc3ccccc3c(NCCNCC(C)O)c2c1 (stereo unspecified) | 28.4%
CN(C)CCN1C(=O)c2cccc3cc(N)cc(c23)C1=O | 57.6%

Compound | growth
COc1ccc(N2C(=O)C3c4[nH]c5ccc(OCc6ccccc6)cc5c4C4CCC(C(C)C)CC4C3C2=O)cc1 (stereo unspecified) | 92.7%
CC(C)C[C@H](NC(=O)[C@H](Cc1cccc2ccccc12)NS(=O)(=O)c1cccc2cccnc12)B(O)O | -18.8% (active)
O=C(CC(C(=O)c1ccccc1)N1CCOCC1)c1ccccc1 (stereo unspecified) | 99%
NC(=O)SCC(=O)Nc1ccc(S(N)(=O)=O)cc1 | 99.6%
CCCCN(CCCC)CCCCCCCCC(O)c1cc2ccccc2c2ccccc12 (stereo unspecified) | 73.7%
O=C(CCCCCCC(=O)Nc1cccnc1)NO | 34.6%
COc1ccc2nc3cc(Cl)ccc3c(NCCNCC(C)O)c2c1 (stereo unspecified) | 67.2%
Clc1cccc(-c2nc(-c3cccs3)no2)c1 | 136%
CCCCCCCCCCCCCCCCCCOCC(COCCOCC[N+]1(CCCCCC(=O)[O-])CCCC1)Oc1ncccn1 (stereo unspecified) | 65.6%
CC/C(=N\N=C(/CC)c1ccc(Br)cc1)c1ccc(Br)cc1 | 110%
O=C1OCC2=C1C(c1ccc(Cl)c(Cl)c1)c1cc3c(cc1N2CCO)OCCO3 (stereo unspecified) | -13.3% (active)
COc1cc2nc(Nc3cccc(NC(C)=O)c3)nc(N)c2cc1OC | 95.7%
Cc1nc2ccc(CN(C)c3ccc(C(=O)N[C@@H](CCC(=O)O)C(=O)O)s3)cc2c(=O)[nH]1 | 73.2%
Nc1ncnc2[nH]c(=O)[nH]c12 | 144%
COc1ccc2c(c1)sc1nc(-c3ccccc3)c(-c3cccnc3)n12 | 99.7%
C=C(Cl)[C@@](Cl)(CBr)CC[C@@H](Br)C(C)(C)Cl | -29% (active)
C[N+](C)(C)c1ncnc2nc[nH]c12 | 101%
COC(=O)[C@@H]1[C@H](O)[C@H](C)[C@H](O)[C@@](C)(O)/C=C\C=C(C)C(=O)Nc2c(C)c(OC(C)=O)c3c(c2O)C(=O)C(C)=C2OCOC(=C23)C(C)=C[C@@](C)(O)[C@H](O)[C@@H](C)[C@H]1OC(C)=O | 110%

test system: NCI/ADR-RES ovarian; experiment: as above; settings: 10 µM

Compound | growth
CCN(CC)CCNc1ccc(CO)c2oc3cc(Cl)ccc3c(=O)c12 | 74.2%
O=C(O)C(SC(C(=O)O)c1ccccc1)c1ccccc1 (stereo unspecified) | 106%
COc1ccc(-c2nc3ccccn3c2-c2nnc(-c3cc(OC)c(OC)c(OC)c3)o2)cc1 | 63.7%
N#Cc1c(C#N)c(SSc2c(C#N)c(C#N)c(N)n2-c2ccccc2)n(-c2ccccc2)c1N | 101%
Cc1ccc(-c2nc(/C=C3/C(=O)N(C)c4ccc(F)cc43)c3ccccn23)cc1 | 105%
CCN(CC)CCSCCCNc1c2ccc(Cl)cc2nc2ccc(OC)cc12 | 1.58% (active)
CN1CC[C@@H](c2c(O)cc(O)c3c(=O)cc(-c4ccccc4Cl)oc23)[C@@H](O)C1 | 12.2%
NC1=NC(=O)C(c2ccccc2)(c2ccccc2)S1 | 109%
CCc1ccc2c(c1)N(CCO)C1=C(C(=O)OC1)C2c1ccccc1 (stereo unspecified) | 78.7%
Cc1cccc2c(NCCN(C)C)c3cccc(C(=O)NCCN(C)C)c3nc12 | -3.11% (active)
CCCN(CCC)CCC(O)c1cc2c(c3ccccc13)CCCC2 (stereo unspecified) | 83.3%
COc1ccc2c(c1)/C(=C\c1c[nH]c3ccc(OC)cc13)C(=O)N2 | 28.1%
Nc1ccn(C2CC(O)C(CO)O2)c(=O)n1 (stereo unspecified) | 102%
COc1cccc(C2C3=C(COC3=O)N(CCO)c3cc(OC)ccc32)c1 (stereo unspecified) | -12.5% (active)
C=C(C(=O)c1ccccc1)C(NC(C)(C)C)c1ccccc1 (stereo unspecified) | -7% (active)
CCCC1(CC(=O)O)OCCc2c1[nH]c1ccccc21 (stereo unspecified) | 107%
CN(C)C(=S)N/N=C\C=N/NC(=S)N(C)C | 51.3%
C=C(NC(=O)C(=C)NC(=O)c1csc(C2=NC3c4csc(n4)C4NC(=O)c5csc(n5)C(C(C)(O)C(C)O)NC(=O)C5CSC(=N5)/C(=C/C)NC(=O)C(C(C)O)NC(=O)c5csc(n5)C3(CC2)NC(=O)C(C)NC(=O)C(=C)NC(=O)C(=C)NC(=O)C(C(C)C)NC2C=Cc3c(C(C)O)cc(nc3C2O)C(=O)OC4C)n1)C(N)=O (stereo unspecified) | 77.2%
COc1ccc2nc3ccccc3c(NCCNCC(C)O)c2c1 (stereo unspecified) | 73.6%
CN(C)CCN1C(=O)c2cccc3cc(N)cc(c23)C1=O | 32.3%

Compound | growth
COc1ccc(N2C(=O)C3c4[nH]c5ccc(OCc6ccccc6)cc5c4C4CCC(C(C)C)CC4C3C2=O)cc1 (stereo unspecified) | 109%
CC(C)C[C@H](NC(=O)[C@H](Cc1cccc2ccccc12)NS(=O)(=O)c1cccc2cccnc12)B(O)O | 14.6%
O=C(CC(C(=O)c1ccccc1)N1CCOCC1)c1ccccc1 (stereo unspecified) | 98%
NC(=O)SCC(=O)Nc1ccc(S(N)(=O)=O)cc1 | 105%
CCCCN(CCCC)CCCCCCCCC(O)c1cc2ccccc2c2ccccc12 (stereo unspecified) | 54.6%
O=C(CCCCCCC(=O)Nc1cccnc1)NO | 2.65% (active)
COc1ccc2nc3cc(Cl)ccc3c(NCCNCC(C)O)c2c1 (stereo unspecified) | 51.9%
Clc1cccc(-c2nc(-c3cccs3)no2)c1 | 107%
CCCCCCCCCCCCCCCCCCOCC(COCCOCC[N+]1(CCCCCC(=O)[O-])CCCC1)Oc1ncccn1 (stereo unspecified) | 108%
CC/C(=N\N=C(/CC)c1ccc(Br)cc1)c1ccc(Br)cc1 | 105%
O=C1OCC2=C1C(c1ccc(Cl)c(Cl)c1)c1cc3c(cc1N2CCO)OCCO3 (stereo unspecified) | 3.69% (active)
COc1cc2nc(Nc3cccc(NC(C)=O)c3)nc(N)c2cc1OC | 149%
Cc1nc2ccc(CN(C)c3ccc(C(=O)N[C@@H](CCC(=O)O)C(=O)O)s3)cc2c(=O)[nH]1 | 43.8%
CCCCCCCCN(CCCCCCCC)CCCCCCCCCN1CCCc2cc(OC)ccc21 | 88.5%
Nc1ncnc2[nH]c(=O)[nH]c12 | 107%
COc1ccc2c(c1)sc1nc(-c3ccccc3)c(-c3cccnc3)n12 | 96.4%
C=C(Cl)[C@@](Cl)(CBr)CC[C@@H](Br)C(C)(C)Cl | -66.6% (active)
C[N+](C)(C)c1ncnc2nc[nH]c12 | 94.1%
COC(=O)[C@@H]1[C@H](O)[C@H](C)[C@H](O)[C@@](C)(O)/C=C\C=C(C)C(=O)Nc2c(C)c(OC(C)=O)c3c(c2O)C(=O)C(C)=C2OCOC(=C23)C(C)=C[C@@](C)(O)[C@H](O)[C@@H](C)[C@H]1OC(C)=O | 114%
